# Screening data deposited in PubChem by National Center for Advancing Translational Sciences (NCATS).
# ATXN2 expr inh: inhibitors of ATXN2 expression. Potency, µM (top dose mostly 57 µM), for inactives: at the top dose activity change, negative = inhibition, usual class: inhibitors. HEK-293 ATXN2-luciferase reporter, luminescence, 24 h. 360,000 tested, 0.72% active; also: % is scaled to controls: 0 for no effect and ±100 for the full control effect; nearly all actives have a fitted effect of over 55% in size
#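 ATXN2-luciferase reporter cells (luciferase flanked by upstream and downstream ATXN2 gene portions) were treated 24 h at 37 °C with compounds at up to 57 uM. SteadyGlo luminescence gave expression; GF-AFC fluorescence gave viability.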
# RORg inh: inhibitors of mouse ROR gamma transcriptional activity | P51450 | Drosophila S2 Gal4-RORgamma UAS-luciferase reporter, 20 h | Potency, µM (highest dose often 53.6 µM), for the others: top-dose activity change, negative = inhibition, most hits filed as inhibitors | 310,000 tested, 5.4% active; also: % is scaled to controls: 0 for no effect and ±100 for the full control effect; nearly all actives have a fitted effect of over 60% in size
# Target sequence (P51450 whole entry, looked up, the tested form may be a part): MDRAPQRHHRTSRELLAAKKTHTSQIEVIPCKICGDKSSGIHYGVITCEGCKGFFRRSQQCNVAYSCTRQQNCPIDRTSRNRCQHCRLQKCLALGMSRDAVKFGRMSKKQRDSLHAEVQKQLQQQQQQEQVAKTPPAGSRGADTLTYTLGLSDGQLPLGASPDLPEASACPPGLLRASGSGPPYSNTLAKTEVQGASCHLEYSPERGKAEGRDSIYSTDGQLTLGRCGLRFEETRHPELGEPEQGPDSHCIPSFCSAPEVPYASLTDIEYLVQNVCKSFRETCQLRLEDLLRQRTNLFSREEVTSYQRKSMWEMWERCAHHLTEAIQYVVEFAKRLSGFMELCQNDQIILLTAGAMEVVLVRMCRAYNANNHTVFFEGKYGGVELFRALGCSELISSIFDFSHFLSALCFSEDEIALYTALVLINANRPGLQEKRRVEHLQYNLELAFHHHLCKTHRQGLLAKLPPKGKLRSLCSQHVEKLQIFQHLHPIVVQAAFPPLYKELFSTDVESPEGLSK
#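 Stably transfected Drosophila Schneider cells are the test system, with ROR gamma fused to Gal4 and luciferase under UAS control; luminescence is read after 20 hr of 700 uM copper sulfate induction at ambient temperature.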
# TGFb SMAD3 inh: inhibitors of TGF-b signaling; HepG2 CAGA-GFP TGF-b/SMAD3 reporter, GFP fluorescence, 18 h; TGF-beta stimulated, 500 pg/mL final; Potency, µM (doses to about 46.1 µM), for inactives: at the top dose activity, negative = inhibition, hits mostly inhibitors; 410,000 tested, 1.2% active; also: % is scaled to controls: 0 for no effect and ±100 for the full control effect; nearly all actives have a fitted effect of over 65% in size
#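 Cell-based qHTS in HEPG2 carrying a CAGA-GFP Smad reporter; compounds added before 500 pg/mL final TGF-beta, 18 h incubation at 37 degrees C, GFP fluorescence quantified per cell by imaging cytometry.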
# HepG2 tox: HepG2 cytotoxicity, counter-screen for TGF-b inhibitors; HepG2 CAGA-GFP viability, ATP luminescence, 18 h; Potency, µM (series often up to 46.1 µM), for the others: at the highest dose activity change, negative = cytotoxicity, actives largely listed as cytotoxic; 410,000 tested, 0.76% active; AID 588856
#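 HepG2 CAGA-GFP cells (1000/well, DMEM with 1% FBS) received compound, then TGF-beta at 500 pg/mL final, and were incubated 18 hours at 37 degrees C. Viability was read by CellTiter-Glo luminescence. Media-only wells were set as complete cell-killing and DMSO as no toxicity.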
# VP16 counter: counter-screen for ROR gamma inhibitors: Gal4-VP16 reporter; AID 2546; 310,000 tested, 3.5% active; Drosophila S2 Gal4-VP16 UAS-luciferase, luminescence, 20 h; Potency, µM (series often up to 53.6 µM), inactives show top-dose activity, negative = inhibition, usual class: inhibitors;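 also: Gal4-VP16 expression switched on by copper sulfate through the metallothionein promoter; % is scaled to controls: 0 for no effect and ±100 for the full control effect; nearly all actives have a fitted effect of over 50% in size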
# ATXN viability: cell viability loss in ATXN counter-screen; 400,000 tested, 0.49% active; Potency, µM (highest dose often 56.7 µM), hits mostly cytotoxic; S2 cells (HEK-293 line with an ATXN2-luciferase reporter) viability, CellTiter-Fluor protease fluorescence, 24 h; also: nearly all actives have a fitted effect of over 40% in size
# * = called active by the depositor; i = inactive; ? = inconclusive; . = no result given; [ ] = another dose, or the depositor's remark. Sampled rows, rich in hits. Any-hit rate of the full collection: about 6.1%. Calls follow the shape of the dose curve; as a rule, active = well fitted curve in the direction sought with a large enough effect; inconclusive = small, poorly fitted or top-dose-only effect, or another doubt; inactive = no such curve, though single readings can be large; an effect the other way counts as inactive or inconclusive. Potency is read from the fitted curve at half-maximal effect.
SMILES,ATXN2 expr inh,RORg inh,TGFb SMAD3 inh,HepG2 tox,VP16 counter,ATXN viability
CCCC(=O)N1CCN(c2ccc(NC(=O)c3ccc(OCC)c([N+](=O)[O-])c3)cc2)CC1,-3%,19%,0%,2%,7%,i
N#Cc1nc(NCCO)nc(Nc2ccccc2)n1,.,.,.,.,-10%,.
CCC(Cn1nnc2ccccc2c1=O)NC(=O)Nc1cccc(Cl)c1 (centres undefined),.,.,-19%,0%,.,.
COc1cccc(C(=O)Nc2nnc(-c3cccs3)o2)c1,?,0.63µM*,-24%,-26%,0.79µM*,28µM*
Cc1cccc(C(=O)Nc2cc(-c3ccccc3F)nn2-c2ccccc2)c1,3%,.,6%,-13%,.,i
COc1cc(/C=N/Nc2ncc(C(F)(F)F)cc2Cl)cc(OC)c1O,-7%,11µM*,0%,-7%,20µM*,i
Fc1ccc2nc(Nc3nc4c(F)cc(F)cc4s3)sc2c1,-2%,8.9µM*,?,-6%,6.3µM*,?
CC(C)(C)N1NC2(CCCCC2)NC1=S,-3%,20%,-18%,-2%,-2%,i
Cc1nc(CC(=O)NCC2Cc3cc(F)cc(-c4ccc(F)c(C)c4)c3O2)cs1 (centres undefined),.,.,.,.,.,i
COc1cccc(N2CCN(C(=O)Cn3ncc4c(=O)oc5ccccc5c43)CC2)c1,-23%,.,-11%,-9%,.,i
Cc1ccc(S(=O)(=O)/C(=C/Cl)NC(=O)c2ccccc2)cc1,10µM*,?,?,-2%,?,?
Cc1ccccc1C(=O)NNC(=O)Nc1ccccc1,.,-34%,.,.,-4%,.
O=C(COc1ccccc1)NC(=S)N1CCc2ccccc21,50%,1.3µM*,5%,-1%,2.5µM*,i
Cc1nc(NCc2cnn(C)c2)sc1-c1ccn(-c2cccc(F)c2)n1,.,.,.,.,.,i
FC(F)Oc1ccc(NC(=S)NCCc2ccccn2)cc1,4%[11.3 µM],4.5µM*,-5%,-3%,5µM*,i
COc1ccc(CN2CCN(C(C)=O)CC2)cc1OC1CCN(C(=O)c2ccc3ccccc3n2)CC1,.,.,.,.,.,i
CCCN1CCN(CCCNC(=O)c2cc3c(Cl)nc4ccccc4c3s2)CC1,?,.,?,13µM*,.,?
Cc1ccc(-n2nc(C)c3c(C(=O)NCCc4ccc(S(N)(=O)=O)cc4)cc(C)nc32)cc1,-18%,.,-26%,-7%,.,i
O=c1cc(-c2cccc3c2Sc2ccccc2S3)oc(N2CCOCC2)c1,-29%,.,.,.,.,.
COC(=O)C1=C(C)NC(=S)NC1c1ccc(-c2cc(Cl)ccc2Cl)o1 (centres undefined),-30%,4µM*,?,-10%,4.5µM*,i
Cc1cc(C)n(-c2ccc(C(=O)Nc3cccc(S(=O)(=O)N(C)C)c3)cc2)n1,-24%,?,?,1%,7.1µM*,i
CCOC(=O)c1c(NC(=S)NCc2ccccc2)sc2c1CCN(C(=O)OCC)C2,-21%,2µM*,7%,-19%,4.5µM*,i
Cc1cccc(/C(N)=N/OC(=O)Cc2ccccc2)c1,44%,31%,3%,15%,0%,i
O=C1c2ccc3c4c(ccc(c24)C(=O)N1Cc1cccnc1)C(=O)N(Cc1cccnc1)C3=O,.,-16%,.,.,-2%,.
CCCCNC(=S)Nc1ccccc1F,5%,11µM*,-12%,10%,?,i
SMILES,ATXN2 expr inh,RORg inh,TGFb SMAD3 inh,HepG2 tox,VP16 counter,ATXN viability
Cc1nc2c(O)c3c(c(O)c2nc1C)C1C=CC3CC1,28µM*,.,?,-106%,.,5.6µM*
COc1ccc(/C=C2/SC(=S)N(CCCC(=O)N3CCN(C)CC3)C2=O)cc1,-27%,1.4µM*,?,-9%,2.5µM*,.
COc1cccc(-c2nc(Cn3c(=O)cc(C)c4c(C)nn(-c5ccccc5)c43)c(C)o2)c1OC,12%,.,-3%,15%,.,i
O=[N+]([O-])c1ccc(/C=N/n2cn[nH]c2=S)cc1,4%,13µM*,-2%,-5%,?,i
COc1ccc(-c2csc(NC(=S)NC(=O)c3ccco3)n2)cc1Br,-14%,7.9µM*,-4%,-2%,?,i
COC(=O)c1c(NC(=S)Nc2ccccc2Cl)sc(C)c1C,-16%,2.8µM*,-18%,-30%,6.3µM*,i
CCc1ccc(-c2csc3nc[nH]c(=O)c23)cc1,5%,?,4%,-13%,11%,i
CCN1CCN(C2=C(NS(=O)(=O)c3ccc(NC(C)=O)cc3)C(=O)c3ccccc3C2=O)CC1,.,?,?,-120%,?,?
COc1ccc(C(=O)N/N=C/c2cccc3cccnc23)cc1,22µM*,0.56µM*,?,-7%,2.2µM*,i
Cc1ccc2nc(SCC(=O)N3CCOc4ccc(CN5C[C@@H](C)O[C@@H](C)C5)cc4C3)[nH]c2c1,.,.,.,.,.,i
O=C(C=CC=Cc1ccc2c(c1)OCO2)N1CCCCC1,46%,.,.,.,.,.
CCN(CC)CCCNc1nc(-n2nc(C)cc2C)nc2sc3c(c12)CC(C)(C)OC3,20%,13µM*,-4%,-35%,?,i
O=S1(=O)CCC(NC(=S)SCCOc2ccccc2)C1 (centres undefined),-18%,-31%,20µM*,-40%,-7%,?
Cc1ccc(CNC(=O)CCCCCn2c(=O)c3sccc3n(CC(=O)Nc3ccc(C)c(F)c3)c2=O)cc1,1%,.,?,2%,.,i
Cc1cccc(NC(=S)NC(=O)c2oc3ccccc3c2C)n1,10%,8.9µM*,14%,8%,17%,i
COc1cc2[nH]c(=S)n(C3CCCC3)c(=O)c2cc1OC,-1%,4.5µM*,1%,-28%,2.8µM*,i
